# The list is not random: actives were taken first. Their share in the collection is about 0.81%.
# TbPYK inhibitor: inhibitors of Trypanosoma brucei pyruvate kinase; Q57TT1; TbPYK enzyme, Kinase-Glo Plus ATP luminescence, 45 min; Potency, µM (titrated, usually from 76.8 µM), inactives show top-dose activity, negative = inhibition, actives largely listed as inhibitors; hit rate 0.12% among 410,000; AID 624173; further: potency means the concentration at half of the fitted maximal effect; on the % scale 0 is the no-effect control and ±100 the full control effect; nearly all actives have a fitted effect of over 50% in size
#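 Enzyme and substrate buffer are dispensed first and compound is pin-transferred. ADP at 130 uM final then starts the reaction, which runs 45 min at room temperature. Detection reagent is added for 10 min before luminescence is imaged.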
# AMA1 RON2 block: inhibitors of Plasmodium falciparum AMA1-RON2 interaction. AlphaScreen AMA1-biotinylated RON2 peptide binding. Potency, µM (top dose mostly 58.2 µM), for the others: top-dose activity change, negative = inhibition, actives largely listed as inhibitors. hit rate 0.2% among 360,000. AID 720542;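 further: potency means the concentration at half of the fitted maximal effect; 0% = vehicle wells and -100% = peptide control; nearly all actives have a fitted effect of over 45% in size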
#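 AMA1 (3D7) with his tag at 25 nM final met compounds first, then biotinylated RON2 peptide at 25 nM; detection used donor plus acceptor beads, 10 µg/mL apiece, read by AlphaScreen after 30 min at room temperature.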
# SARS PLpro yeast-1: SARS-CoV PLP inhibition in yeast; AID 485353; S. cerevisiae expressing SARS-CoV PLpro, growth rescue; Potency, µM (doses to about 32.9 µM), without a hit: at the top dose activity, positive = growth rescue, hits mostly activators; hit rate 0.19% among 330,000; calls by dose curve; further: potency means the concentration at half of the fitted maximal effect; 0% is about no effect; nearly all actives have a fitted effect of over 55% in size
# LmPK inhibitor: blocks Leishmania mexicana pyruvate kinase activity; purified LmPK, Kinase-Glo ATP luminescence, 1 h; hit rate 0.37% among 290,000; Potency, µM (doses to about 57.5 µM), for inactives: at the top dose activity change, negative = inhibition, most hits filed as inhibitors; further: potency means the concentration at half of the fitted maximal effect; on the % scale 0 is the no-effect control and ±100 the full control effect
# Target sequence (Q27686 whole entry, looked up): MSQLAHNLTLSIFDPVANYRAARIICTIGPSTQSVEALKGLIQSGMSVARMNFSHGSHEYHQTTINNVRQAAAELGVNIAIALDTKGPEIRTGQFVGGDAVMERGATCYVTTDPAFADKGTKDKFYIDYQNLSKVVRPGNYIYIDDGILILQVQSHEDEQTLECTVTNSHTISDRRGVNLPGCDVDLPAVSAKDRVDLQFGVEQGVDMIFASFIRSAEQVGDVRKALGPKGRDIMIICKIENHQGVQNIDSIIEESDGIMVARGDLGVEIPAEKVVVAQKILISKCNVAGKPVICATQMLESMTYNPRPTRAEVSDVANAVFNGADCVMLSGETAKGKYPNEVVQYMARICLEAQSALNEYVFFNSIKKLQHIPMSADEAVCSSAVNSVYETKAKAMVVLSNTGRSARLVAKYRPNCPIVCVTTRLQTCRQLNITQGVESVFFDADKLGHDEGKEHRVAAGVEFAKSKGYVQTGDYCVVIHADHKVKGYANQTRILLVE
#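 Pyruvate kinase activity monitored as ATP production (luciferase luminescence). Conditions: 0.1 nM enzyme, 0.5 mM PEP, 0.1 mM ADP, 1 h, RT; normalized against uninhibited and no-enzyme wells.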
# RE007 growth inh: less growth of the S. pombe RE007 Vpr strain. hit rate 0.21% among 360,000. S. pombe RE007 Vpr strain, BacTiter-Glo ATP luminescence, 24 h. AID 651644. Potency, µM (top dose mostly 92.2 µM), without a hit: at the highest dose activity change, negative = less growth, actives largely listed as inhibitors; active means well fitted falling curve with a large enough effect; inconclusive means small, poorly fitted or top-dose-only effect; inactive means no such curve, though single readings can be large or run the other way; further: potency means the concentration at half of the fitted maximal effect; on the % scale 0 is the no-effect control and ±100 the full control effect; nearly all actives have a fitted effect of over 50% in size
#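 Fission yeast strain RE007, carrying one chromosomally integrated HIV-1 vpr copy, was seeded at OD 0.01 in PMG+AL medium with 23 nL pinned compound. After 24 h at 30 °C and 99% humidity, viability was read by BacTiter-Glo luminescence.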
# SARS PLpro yeast-2: Rescues yeast growth by inhibiting SARS-CoV PLpro | shares compounds with SARS PLpro yeast-1 | yeast expressing SARS-CoV PLpro, growth phenotype rescue | calls only | hit rate 19% among 1,000 | AID 652038; call rule not given here
# An asterisk follows results filed as active; i = inactive; ? = inconclusive; / = not tested or not shown; + = active, no number; [ ] = another dose, or the depositor's remark. Unless noted, the call rests on the fitted dose curve; in most records, active means well fitted curve in the direction sought with a large enough effect; inconclusive means small, poorly fitted or top-dose-only effect, or another doubt; inactive means no such curve, though single readings can be large; an effect the other way counts as inactive or inconclusive.
SMILES,TbPYK inhibitor,AMA1 RON2 block,SARS PLpro yeast-1,LmPK inhibitor,RE007 growth inh,SARS PLpro yeast-2
COc1ccccc1N(CC(=O)Nc1cc(S(=O)(=O)N(C)C)ccc1C)S(=O)(=O)c1cccs1,0%,9%,12%,/,-8%,/
O=C(O)c1cccc(NC(=S)N/N=C/c2cccc(O)c2)c1,-6%,79%,1%,-7%,-8%,/
CCOC(=O)N1CCN(C(=O)CSCC(=O)Nc2nc(-c3ccc(OC)cc3)cs2)CC1,-12%,14%,4%,-1%,3%,/
COc1cccc(NC(=O)Cn2cnc3c(oc4nc5c(cc43)CCCC5)c2=O)c1,-3%,-3%,?,-11%,-10%,?
CCc1ccc(CNC(=O)c2cccc(-n3cnc4cccnc43)c2C)cc1,4%[15.4 µM],/,/,/,/,/
COc1ccc(C=NNC(=O)c2ccccc2NS(=O)(=O)c2cccs2)cc1O,4%,35%,14%,/,4%,/
CC(=O)c1ccc(NC(=O)C2C3C=CC(O3)C2C(=O)O)cc1 (configuration not stated),2%,1%,-3%,-2%,7%,/
CC(C)(C)c1nnc(N/N=C/c2ccccc2O)n(N)c1=O,-6%,11%,3.2µM*,1%,-27%,i
O=C(Nc1ccc(NC(=O)c2ccco2)cc1)c1ccc2c(c1)OCO2,6%,0%,?,-17%,3%,+
CCCOc1ccc(N2C(=O)CC(N(CCc3ccc(OC)c(OC)c3)C(=O)c3ccccc3)C2=O)cc1 (configuration not stated),3%,-13%,-1%,2%,-1%,/
CCOC(=O)c1c(NC(C)=O)c2c3c(sc2n1Cc1ccc(Cl)cc1)CCCC3,3%,/,/,/,/,/
COc1cccc(C=C2Cc3ccccc3C2=O)c1,0%,-1%,/,/,?,/
Cc1ccc(C(NC(=O)C(C)C)c2cc([N+](=O)[O-])c3cccnc3c2O)cc1 (configuration not stated),-3%,24%[2.32 µM],?,-2%,2%,?
CCOc1ncccc1C(=O)OCC(=O)Nc1ccc2c(c1)OCO2,-3%,5%,-3%,-1%,-2%,/
O=C(CN1CCCc2ccccc21)N/N=C/c1c(O)ccc2ccccc12,-4%,2%,10µM*,3%,5%,i
COc1ccc(N(CC(=O)Nc2cc(Cl)ccc2OC)S(=O)(=O)c2c(C)noc2C)cc1,7%,-3%,?,3%,-9%,+
COC(=O)c1ccc2nc(-c3ccc(S(C)(=O)=O)cc3)cn2c1,-1%,5%,0%,-1%,-15%,/
NC(=S)N/N=C/c1ccccc1OCc1cccc(Cl)c1,-3%,0%,16µM*,-1%,2%,?
O=C(O)c1cccc(NC(=S)N/N=C/c2ccccn2)c1,5%,-66%,5µM*,5%,5%,+
O=C(O)COc1ccc(CCNS(=O)(=O)c2ccccc2)s1,-5%,/,/,/,/,/
CCOC(=O)C1=C2SCC(=O)N2C(N)=C(C#N)C1,1%,16%,?,-1%,-7%,i
O=C(CSc1nc2nn(-c3ccccc3)c(=O)c-2c2n1CCCCC2)c1ccc(O)c(O)c1,-3%,-15%[11.6 µM],7.1µM*,/,-2%,i
CCc1nc2ccc(C(=O)Nc3cccc(OCC(=O)N(C)C)c3)cn2c1N(CCC(C)C)CCN(C)C,4%,-2%,/,/,-29%,/
CCCCCCOc1ccc(C(=N)N(CCCC)CCCC)c2ccccc12,-6%,/,/,/,/,/
O=S(=O)(NCCc1csc(-c2cccnc2)n1)c1ccc2c(c1)OCCO2,1%,-3%,?,-4%,-1%,i
O=C1c2ccccc2C(=O)c2c(O)c(O)cc(O)c21,-12%,-10%,-11%,/,?,/
